Pf growth 96h: inhibits malaria parasite growth, 96 h; AID 504834; actives 6.9% (n = 320,000); Potency, µM (highest dose often 28.7 µM), inactives show top-dose activity change, negative = inhibition, most hits filed as inhibitors; P. falciparum luciferase reporter growth, 96 h; further: potency means the concentration at half of the fitted maximal effect; on the % scale 0 is the no-effect control and ±100 the full control effect
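P. falciparum expressing integrated firefly luciferase grown in erythrocytes (2% hematocrit, 0.05% parasitemia final) with compounds for 96 hours at 37 C, 5% CO2. Growth inhibition read as loss of luminescence after adding luciferase detection reagent.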
Shiga inhibitor: blocks Shiga toxin action in Vero cells | Vero cells, Shiga toxin protein synthesis inhibition reporter | inhibition, % at 38.7 µM | actives 9.2% (n = 290,000); in the data active means inhibition mostly above about 28%, no sharp cut-off; inactive means mostly below about 43%; further: 0% is about no effect
SARS PLP yeast: inhibitors of SARS-CoV papain-like protease in yeast. S. cerevisiae expressing SARS-CoV PLpro, growth rescue. actives 0.19% (n = 330,000). Potency, µM (titrated, usually from 32.9 µM), for the others: at the highest dose activity, positive = growth rescue, actives largely listed as activators; calls by dose curve; further: potency means the concentration at half of the fitted maximal effect; 0% is about no effect; nearly all actives have a fitted effect of over 55% in size
Pf growth 48h: P. falciparum growth inhibition at 48 hours (one generation) | P. falciparum luciferase growth in erythrocytes, 48 h | Potency, µM (doses to about 28.7 µM), for the others: top-dose activity change, negative = inhibition, most hits filed as inhibitors | actives 5.9% (n = 310,000); further: potency means the concentration at half of the fitted maximal effect; on the % scale 0 is the no-effect control and ±100 the full control effect
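Firefly luciferase activity from engineered P. falciparum reports growth; inhibitors lower the luminescent signal. Cultures contained 2% hematocrit erythrocytes at 0.1% final parasitemia.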
NS1 inh: inhibitors of influenza NS1 protein function; Potency, µM (series often up to 46.1 µM), inactives show at the top dose activity, positive = more growth; actives 0.4% (n = 270,000); AID 2326; calls by dose curve; further: potency means the concentration at half of the fitted maximal effect; actives are rising curves; nearly all actives have a fitted effect of over 50% in size
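Recovery from NS1-induced slow growth read by OD600 in budding yeast switched to galactose assay medium (pH 6.0, -URA) at 1:100 dilution. Compound 23 nl per well; the matching strain lacking NS1 serves as control.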
CHX counter: counter-screen for Shiga toxin inhibitors: cycloheximide protein synthesis inhibition | cell reporter, cycloheximide protein synthesis inhibition counterscreen | max response, % | actives 12% (n = 300,000) | AID 2314; in the data active means max response mostly above about 13%, no sharp cut-off; inactive means mostly below about 14%; further: read at 38.3 µM for the half of the compounds with a filed dose; 0% is about no effect
* hit, by the source's call; ? = inconclusive; / = no result given; [ ] = another dose, or the depositor's remark. Most compounds without a hit are left out; they make up all but 21% or so of the library. Unless noted, the call rests on the fitted dose curve; in most records, active means well fitted inhibition curve with a large enough effect; inconclusive means small, poorly fitted or top-dose-only effect, or another doubt; inactive means no such curve, though single readings can be large or run the other way.

SMILES	Pf growth 96h	Shiga inhibitor	SARS PLP yeast	Pf growth 48h	NS1 inh	CHX counter
CC(=O)c1c(C)[nH]c(C(=O)COC(=O)c2cc(C)oc2C)c1C	-9%	/	-8%	-9%	/	/
COCCCNC(=O)/C=C1\Sc2ccccc2N(Cc2ccccc2F)C1=O	-11%	44	0%	43%	/	32*
O=C(CSc1nnc(-c2c[nH]c3ccccc23)o1)c1ccc(-c2ccccc2)cc1	0%	3	?	22%	?	7
O=C(CSc1ccc(F)cc1)Nc1ccccc1Br	7%	66	-5%	?	/	33*
Cc1nn(C2CCS(=O)(=O)C2)c(C)c1CN(C)C(=O)c1ccc(S(=O)(=O)N(C)C)cc1 (stereo unspecified)	/	/	-2%	/	/	/
Brc1cccc(OCCSc2ncccn2)c1	497%	44*	0%	47%	-14%	33*
O=C(/C=C/c1ccc([N+](=O)[O-])cc1)Nc1cccnc1	52%	112*	0%	54%	13%	43*
CC(=O)c1ccc(N2CCN(S(=O)(=O)c3ccc4c(c3)CC(=O)N4)CC2)cc1	44%	-1	0%	?	12%	2
Cc1c(Br)c(C(=O)N2CCc3ccccc32)nn1C	125%	62*	5%	123%	-1%	91*
CCN(CC)CCNC(=O)c1ccc(NC(=O)c2cccc(S(=O)(=O)N3CCc4ccccc43)c2)cc1	1µM*	/	2%	0.74µM*	/	/
Nc1n[nH]c(N)c1N=Nc1ccc2c(c1)OCO2	35%	97*	-1%	27%	10%	36*
Cc1ccccc1NC(=O)C1COc2ccccc2O1 (stereo unspecified)	53%	/	4%	14%	1%	0
CC(C)Oc1ccc(S(=O)(=O)N2CCOCC2)cc1NC(=O)C1CCCCC1	?	/	1%	?	/	/
CC(=O)Nc1ccc(OCC(=O)c2cc(C)ccc2C)cc1	9.3µM*	-6	3%	/	-19%	-2
CC(=O)c1c(C)[nH]c(C(=O)Nc2ccc(F)cc2F)c1C	46%	65*	-2%	48%	-7%	44*
O=C(CCOc1ccccc1)Nc1ccnn1C1CCN(Cc2ccc(CO)o2)CC1	?	20	3%	-23%	1%	1
c1ccc(SCc2nc(-c3ccccn3)no2)cc1	1%[5.75 µM]	40*	-8%	131%	-12%	58*
Cc1ccc(NC(=O)c2cc3ccccc3o2)nc1	327%	/	-14%	-21%	/	/
CCOC(=O)C1(CCc2ccccc2)CCN(C(=O)Cc2nonc2C)CC1	?	63*	0%	-18%	-9%	14*
CCOc1ccc(NC(=O)CCC(=O)N/N=C/c2ccc3c(c2)OCO3)cc1	?	28	1%	-7%	/	23*
O=S(NCc1ccco1)C12CC3CC(CC(C3)C1)C2 (stereo unspecified)	-13%	-4	-3%	-22%	-10%	-1
N=c1c2c(ncn1CCCO)Oc1c(ccc3ccccc13)C2c1ccccc1 (stereo unspecified)	?	-9	-3%	?	-6%	7
COC(=O)CC(c1ccccc1F)N1Cc2ccccc2C1=O (stereo unspecified)	-16%	-6	3%	-14%[0.00184 µM]	3%	-6
CCOC(=O)Nc1ccc2c(c1)N(CCCN(C)C)c1ccccc1CC2	13µM*	0	-16%	?	-14%	-5
O=C(Nc1cccc(O)c1)c1ccc(Br)cc1	8%	69*	-2%	150%	-76%	45*
SMILES	Pf growth 96h	Shiga inhibitor	SARS PLP yeast	Pf growth 48h	NS1 inh	CHX counter
COc1cc(/C=N/NC(=O)c2cc(-c3ccccc3)nc3ccccc23)cc(OC)c1O	?	/	3%	54%	0%	2
O=C(N/C(=C\c1cccc(Br)c1)C(=O)N1CCOCC1)c1ccco1	45%	24	-1%	21%	-10%	-2
Cc1ccn2c(NC3CCCC3)c(-c3ccccn3)nc2c1	?	-13	-20%	-24%	/	23
CCCCn1c(N2CCCC2)nc2c1c(=O)[nH]c(=O)n2C	-7%	-6	0%	-7%	4%	-4
COc1ccc(NC(=O)c2ccc3ncsc3c2)cc1	282%	114*	0%	2%[0.00184 µM]	-6%	58*
O=C(N/N=C/c1cc(Br)cc([N+](=O)[O-])c1O)c1ccc(NC(=O)c2ccc(F)cc2)cc1	6%	-4	10%	-4%	1%	-1
O=C(NCc1ccccc1)c1cccc(COc2cccc(Cl)c2)c1	-5%	4	-14%	20%	-11%	-2
CCn1c(/C=C\c2ccccc2C)nc2ccccc2c1=O	27%	82*	1%	?	-5%	23*
CCc1nnc(NS(=O)(=O)c2ccc(Nc3ccc([N+](=O)[O-])c4nonc34)cc2)s1	?	-24	5%	16%	5%	1
c1csc(-c2nc3c4ccccc4c4ccccc4c3[nH]2)c1	?	-37	-70%	?	6%	8
COc1cc2c(cc1OC)/C(=C/C#N)NC(C)(C)C2	?	-9	-8%	9.3µM*	15%	-4
COc1cc2c(cc1OC)CN(c1ccc([N+](=O)[O-])cc1Cl)CC2	?	13	-42%	?	-10%	6
O=C(NCc1ccccc1Cl)C1CCN(S(=O)(=O)c2ccc(N3CCCC3=O)cc2)CC1	9.3µM*	-5	2%	?	0%	-3
CC(C)OC(=O)CC(=O)CSc1nc2c(cc1C#N)CCC2	27%	24	2%	1%	2%	14
CCOC(=O)C1CCN(C(=O)Nc2ccc(NC(=O)C3CCN(C(=O)OCC)CC3)cc2)CC1	-34%	-15	2%	-14%	5%	-1
CSc1nc(N)nc2c1ncn2CC(=O)Nc1ccc(C)c(C)c1	/	/	3%	/	/	/
COc1ccc(Oc2nnnn2-c2ccccc2)cc1	76%	31*	12%	62%	-6%	32*
CCN1CCCC(OC(=O)c2cc(-c3ccc(C)cc3)nc3ccccc23)C1 (stereo unspecified)	?	0	-6%	-8%	/	-1
N#Cc1c(/N=C/c2ccc(Br)s2)sc2c1CCC2	333%	15*	-20%	316%	5%	25
O=C1[C@@H](Oc2ccccc2)[C@@H](c2cnc3ccccc3c2)N1c1ccccc1	/	/	-34%	/	/	/
CC1(S(=O)(=O)O)CC(=O)c2ccccc2C1=O (stereo unspecified)	1.7µM*	13	-22%	15µM*	-61%	11
CCCCCCN(C(=O)CCCCCN1C(=O)NC(c2ccc(-c3ccccc3)cc2)C(C(=O)OCc2ccccc2)=C1C)C(C)C(=O)NCCCC (stereo unspecified)	4.7µM*	9	17%	?	-5%	-2
COC(=O)/C=C/C(=O)Nc1cccc(C(F)(F)F)c1	?	18	-27%	?	-29%	-2
